In PubChem BioAssay AID1159580 (chemical genetic matrix, 2015):
Screen size: about 5,500 compounds; about 2,000 (36%) were called active. Another 18% or so got no clear call; they are omitted. Cut-off read from the data, not from the text of the source: active = normalized growth mostly below about 0.91 (no sharp cut-off); inconclusive = no clear call, values can overlap the other calls; inactive = mostly above about 0.92. This is one part of the list.

Assay: chemical genetic growth profiling, strain panel (AID 1159580);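 note: tested at 20 µM; growth read once vehicle control cultures reached saturation at 30 °C; 1 = growth at the plate median or of vehicle wells; lower values mean less growth of the strain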
Conditions: S. cerevisiae deletion strains, growth OD

Measured: normalized growth

CN1CCc2cc3c(cc2[C@H]1C1OC(=O)c2c1ccc1c2OCO1)OCO3 (stereo partly specified)
inactive: locus YAL021C, strain ccr4, stronger effect = lower value 1.01 | locus YAL026C, strain drs2, stronger effect = lower value 0.989 | locus YAL030W, strain snc1, stronger effect = lower value 0.982 | locus YBL061C, strain skt5, stronger effect = lower value 0.982 | locus YBR009C, strain hhf1, stronger effect = lower value 0.989 | locus YBR023C, strain chs3, stronger effect = lower value 0.972 | locus YBR171W, strain sec66, stronger effect = lower value 0.997 | locus YBR231C, strain swc5, stronger effect = lower value 0.993 | locus YBR279W, strain paf1, stronger effect = lower value 0.993 | locus YCL011C, strain gbp2, stronger effect = lower value 0.985 | locus YCL016C, strain dcc1, stronger effect = lower value 0.981 | locus YCL061C, strain MRC1, stronger effect = lower value 0.993 | locus YCL069W, strain vba3, stronger effect = lower value 0.986 | locus YCR088W, strain abp1, stronger effect = lower value 0.98 | locus YDL005C, strain med2, stronger effect = lower value 0.988 | locus YDL040C, strain nat1, stronger effect = lower value 0.99 | locus YDR001C, strain nth1, stronger effect = lower value 0.986 | locus YDR069C, strain doa4, stronger effect = lower value 0.974 | locus YDR137W, strain rgp1, stronger effect = lower value 0.971 | locus YDR159W, strain sac3, stronger effect = lower value 0.976 | locus YDR195W, strain ref2 0.957 | locus YDR297W, strain sur2, stronger effect = lower value 0.987 | locus YDR334W, strain swr1, stronger effect = lower value 0.981 | locus YDR335W, strain msn5, stronger effect = lower value 0.996 | locus YDR392W, strain spt3, stronger effect = lower value 0.905 | locus YEL003W, strain gim4, stronger effect = lower value 0.991 | locus YEL037C, strain rad23, stronger effect = lower value 0.971 | locus YEL061C, strain CIN8 (second series), stronger effect = lower value 0.973 | locus YER015W, strain faa2, stronger effect = lower value 0.982 | locus YER016W, strain bim1, stronger effect = lower value 0.989 | locus YER111C, strain swi4, stronger effect = lower value 0.991 | locus YER155C, strain BEM2 (second series), stronger effect = lower value 0.968 | locus YFR010W, strain ubp6, stronger effect = lower value 0.977 | locus YGL167C, strain pmr1, stronger effect = lower value 0.98 | locus YGL173C, strain kem1, stronger effect = lower value 0.988 | locus YGL227W, strain vid30, stronger effect = lower value 0.976 | locus YGL240W, strain doc1, stronger effect = lower value 0.983 | locus YGL253W, strain hxk2, stronger effect = lower value 0.987 | locus YHR013C, strain ard1, stronger effect = lower value 0.959 | locus YHR027C, strain rpn1, stronger effect = lower value 0.993 | locus YHR030C, strain SLT2, stronger effect = lower value 0.985 | locus YHR079C, strain IRE1, stronger effect = lower value 0.989 | locus YHR142W, strain chs7, stronger effect = lower value 1.01 | locus YJL092W, strain hpr5, stronger effect = lower value 0.991 | locus YJL095W, strain BCK1 (second series), stronger effect = lower value 0.988 | locus YJL095W, strain BCK1, stronger effect = lower value 0.987 | locus YJL115W, strain asf1, stronger effect = lower value 0.983 | locus YJL129C, strain trk1, stronger effect = lower value 0.975 | locus YJL154C, strain vps35, stronger effect = lower value 0.985 | locus YJL164C, strain tpk1, stronger effect = lower value 1.01 | locus YJL166W, strain qcr8, stronger effect = lower value 0.999 | locus YJL187C, strain SWE1, stronger effect = lower value 0.986 | locus YJR066W, strain TOR1, stronger effect = lower value 0.93 | locus YKL160W, strain elf1, stronger effect = lower value 1.01 | locus YKR026C, strain gcn3, stronger effect = lower value 0.979 | locus YKR091W, strain srl3, stronger effect = lower value 0.99 | locus YLL001W, strain dnm1, stronger effect = lower value 0.987 | locus YLL026W, stronger effect = lower value 0.983 | locus YLL041C, strain sdh2, stronger effect = lower value 0.994 | locus YLR027C, strain aat2, stronger effect = lower value 0.976 | locus YLR113W, strain HOG1, stronger effect = lower value 0.987 | locus YLR221C, strain rsa3, stronger effect = lower value 0.989 | locus YLR258W, strain gsy2, stronger effect = lower value 0.988 | locus YLR262C, strain YPT6 (second series), stronger effect = lower value 0.97 | locus YLR320W, strain mms22, stronger effect = lower value 0.993 | locus YLR342W, strain FKS1, stronger effect = lower value 0.983 | locus YLR357W, strain rsc2, stronger effect = lower value 0.997 | locus YLR370C, strain arc18, stronger effect = lower value 0.983 | locus YLR384C, strain iki3, stronger effect = lower value 0.976 | locus YML120C, strain ndi1, stronger effect = lower value 0.981 | locus YMR058W, strain fet3, stronger effect = lower value 0.969 | locus YMR125W, strain sto1, stronger effect = lower value 0.973 | locus YMR129W, stronger effect = lower value 0.995 | locus YMR205C, strain PFK2, stronger effect = lower value 0.98 | locus YMR231W, strain pep5, stronger effect = lower value 0.987 | locus YNL071W, strain lat1, stronger effect = lower value 0.989 | locus YNL183C, strain NPR1, stronger effect = lower value 0.94 | locus YNL209W, strain ssb2, stronger effect = lower value 0.985 | locus YNL248C, strain rpa49, stronger effect = lower value 0.993 | locus YNL322C, strain KRE1 (second series), stronger effect = lower value 0.987 | locus YNR049C, strain mso1, stronger effect = lower value 0.99 | locus YOR001W, strain rrp6, stronger effect = lower value 1.01 | locus YOR070C, strain gyp1, stronger effect = lower value 0.973 | locus YOR080W, strain dia2, stronger effect = lower value 0.994 | locus YOR083W, strain WHI5, stronger effect = lower value 1.01 | locus YOR106W, strain vam3, stronger effect = lower value 0.99 | locus YOR231W, strain MKK1, stronger effect = lower value 0.977 | locus YOR265W, strain rbl2, stronger effect = lower value 0.99 | locus YOR270C, strain vph1, stronger effect = lower value 0.947 | locus YOR290C, strain snf2, stronger effect = lower value 0.974 | locus YPL051W, strain arl3, stronger effect = lower value 1 | locus YPL078C, strain atp4, stronger effect = lower value 1.01 | locus YPL106C, strain sse1, stronger effect = lower value 0.967 | locus YPL240C, strain hsp82, stronger effect = lower value 0.996 | locus YPL256C, strain CLN2, stronger effect = lower value 0.968

Cc1c(C(=O)c2cccc3ccccc23)c2cccc3c2n1[C@H](CN1CCOCC1)CO3
inactive: locus YAL013W, strain DEP1, stronger effect = lower value 0.978 | locus YAL040C, strain CLN3, stronger effect = lower value 1.01 | locus YCL061C, strain MRC1 (second series), stronger effect = lower value 0.986 | locus YDR363W, strain ESC2, stronger effect = lower value 0.973 | locus YER002W, strain NOP16, stronger effect = lower value 0.998 | locus YMR307W, strain GAS1, stronger effect = lower value 1.01 | locus YNL153C, strain GIM3, stronger effect = lower value 0.983 | locus YNL175C, strain NOP13, stronger effect = lower value 0.992 | locus YNL197C, strain WHI3, stronger effect = lower value 0.988 | locus YNL224C, strain SQS1, stronger effect = lower value 1.02 | locus YOR083W, strain WHI5 (second series), stronger effect = lower value 1.02
